Tau FP inhib: inhibitors of human tau fibril formation; P10636; K18 P301L tau heparin fibrillization, Alexa594 FP, 6 h; Potency, µM (highest dose often 57.7 µM), hits mostly inhibitors; hit rate 0.39% among 280,000; note: nearly all actives have a fitted effect of over 55% in size
Target sequence (P10636 561-689 P618L limits assumed): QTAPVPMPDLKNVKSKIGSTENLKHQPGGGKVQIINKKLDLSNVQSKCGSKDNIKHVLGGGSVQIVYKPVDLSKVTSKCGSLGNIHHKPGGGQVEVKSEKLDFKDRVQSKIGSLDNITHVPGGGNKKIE
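Quantitative HTS format: compounds meet 15 uM recombinant K18 P301L tau and Alexa 594-tau tracer in 100 mM sodium acetate pH 7; 20 uM heparin triggers fibrillization at 37 C over 6 hr; FP gives the signal.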
NPSR antagonist: neuropeptide S receptor (human) antagonism, cAMP | hit rate 1% among 220,000 | Potency, µM (top dose mostly 38.3 µM), usual class: inhibitors | CHO-NPSR cells, cAMP TR-FRET, antagonist mode | Q6W5P4; note: nearly all actives have a fitted effect of over 50% in size
PNC inhibitor: inhibitors of perinucleolar compartment assembly; PC3M PTB-GFP, PNC prevalence imaging, 16 h; hits give low values; activity change (PNC), negative = inhibition, % at 10 µM; hit rate 3.1% among 140,000;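 active = readout at or below -70, meaning at least 70% loss of cells showing the perinucleolar compartment, a nuclear body marking cancer cells; inconclusive = readout between -30 and a set limit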
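Compounds are pinned in duplicate onto adhered PC3M cells stably expressing GFP-tagged PTB and incubated 16 h at 37 C. Cells are then fixed, nuclei stained with Hoechst, and PNC-positive cells counted.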
KDM4E inh: JMJD2E (human) inhibition. B2RXH2. JMJD2E catalytic domain, FDH-coupled NADH fluorescence (FDH is formaldehyde dehydrogenase). Potency, µM (series often up to 57.1 µM), hits mostly inhibitors. hit rate 1.6% among 230,000; active = well fitted inhibition curve with a large enough effect, not every such curve was filed as active; inconclusive = small, poorly fitted or top-dose-only effect, or another doubt; inactive = no such curve, though single readings can be large or run the other way; note: nearly all actives have a fitted effect of over 50% in size
Target sequence (B2RXH2 1-337 limits assumed): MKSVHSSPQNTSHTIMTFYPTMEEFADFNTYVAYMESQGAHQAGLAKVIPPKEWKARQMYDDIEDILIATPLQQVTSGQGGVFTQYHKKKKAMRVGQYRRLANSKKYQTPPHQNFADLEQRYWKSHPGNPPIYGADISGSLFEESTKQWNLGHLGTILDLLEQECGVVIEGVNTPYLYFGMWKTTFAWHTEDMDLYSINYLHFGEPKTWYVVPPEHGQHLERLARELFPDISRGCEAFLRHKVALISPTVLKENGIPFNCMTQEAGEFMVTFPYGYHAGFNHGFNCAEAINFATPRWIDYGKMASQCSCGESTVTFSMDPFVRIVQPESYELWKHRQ
Tau fibril ThT: blocks human tau fibril formation measured by thioflavin T. recombinant tau K18 P301L, heparin-induced fibrillization, ThT fluorescence. hit rate 2.1% among 270,000. Potency, µM (top dose mostly 57.4 µM), actives largely listed as inhibitors; note: nearly all actives have a fitted effect of over 55% in size
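Recombinant human tau K18 fragment […] carrying P301L, 15 uM unlabeled plus 0.24 uM Alexa 594-labeled, was fibrillized with 20 uM heparin in 100 mM sodium acetate pH 7 for 6 hr at 37 C; 30 uM ThT fluorescence read after 1 hr.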
Tau fluor cs: counter-screen for tau fibril formation inhibitors; tau K18 P301L (four-repeat tau fragment) Alexa594 fluorescence, heparin fibrillization; Potency, µM (doses to about 57.7 µM); hit rate 0.93% among 280,000; AID 1463; note: nearly all actives have a fitted effect of over 55% in size
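Human K18 P301L tau (15 uM unlabeled plus 0.24 uM Alexa 594-labeled, final) in 100 mM sodium acetate pH 7 was mixed with compound and 20 uM heparin and incubated 6 hr at 37 C.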
Numbers stand for hits; 0 = inactive; ? = inconclusive; - = no result shown; [ ] = dose if it differs, or a comment. In the library only some 5.1% were active in any assay of this set; here they are far more common. Unless noted, calls come from the whole dose curve; as a rule, active = well fitted curve in the direction sought with a large enough effect; inconclusive = small, poorly fitted or top-dose-only effect, or another doubt; inactive = no such curve, though single readings can be large; an effect the other way counts as inactive or inconclusive.

SMILES | Tau FP inhib | NPSR antagonist | PNC inhibitor | KDM4E inh | Tau fibril ThT | Tau fluor cs
Cn1c(O)c(N=Nc2ccc(F)cc2)c2ccccc21 | 0 | 0 | - | 0 | 13µM | 0
CCc1ccc(-c2nc(SCC(=O)NCC3CCCO3)c(-c3ccc(F)cc3)[nH]2)cc1 (stereo not given) | 0 | - | - | - | 0 | ?
O=C1c2cccc(O)c2C(=O)c2c(O)cccc21 | 0 | 0 | 0 | 0 | ? | ?
COc1ccc(O)c(/C=c2/sc3nc4cc(C)c(C)cc4n3c2=O)c1 | ? | 0 | ? | 0 | 22.4µM | ?
CC(=O)Nc1ccc(Nc2nc3ccc(Cl)cc3n3cnnc23)cc1 | 0 | - | - | - | 0 | 0
CCCOc1ccc(C(=O)Nc2ccc(NC(=O)c3ccccc3)c(C)c2)cc1 | ? | - | - | - | ? | 0
CCOC(=O)c1c(C)cc(O)c(C)c1O | 0 | - | - | 0 | 0 | 0
CCc1ccccc1Nc1nc2ccccc2n2cnnc12 | 0 | - | - | - | 0 | 0
O=C(NC(=S)Nc1ccc(CN2CCOCC2)cc1)c1cccc([N+](=O)[O-])c1 | 0 | 0 | -100 | 0 | 0 | 0
NC(CCC(=O)N[C@@H](CS)C(=O)NCC(=O)O)C(=O)O (stereo not given in full) | ? | - | - | ? | 31.6µM | 0
CC(C)(C)C(=O)Nc1ccccc1C(=O)NCc1ccco1 | 0 | 0 | -138 | 0 | 0 | 0
COc1ccc(NC(=O)CCCN2C(=O)CCn3nc(-c4cn(C)c5ccccc45)cc32)cc1 | 0 | - | - | - | ? | 0
O=C1/C(=C/C=C/c2ccco2)SC(=S)N1c1ccc(O)cc1 | ? | 0 | - | 14µM | 4µM | 11µM[quencher]
Cc1sc2nc(SCC(=O)N3CCCC3)[nH]c(=O)c2c1C | 0 | 0 | -80 | 0 | 0 | 0
CN(C)c1ccc(N=Nc2ccccc2C(=O)OCC(=O)N2CCCC2)cc1 | 0 | 0 | 0 | 0 | 12.6µM | 0
CC(C)(C)c1ccc(C(=O)NCCc2csc(-c3ccc(Cl)cc3)n2)cc1 | 0 | - | - | - | 0 | 0
Cc1cc(NC(=O)c2c(Cl)cnn2C)no1 | 0 | 0 | ? | 0 | 0 | 0
CCn1c(=O)sc2cc(NC(=O)c3cccc(OC)c3)ccc21 | 0 | - | - | - | ? | 0
CN1CCN(c2ccc(NC(=O)c3sc4ccccc4c3Cl)cc2)CC1 | 0 | 0 | - | ? | 5.01µM | ?
CCc1nc2nc(C)cc(Nc3cc(C)ccc3C)n2n1 | 0 | - | - | - | 0 | 0
CC1CCc2nn(CC(=O)Nc3cccc(C(F)(F)F)c3)c(=O)cc2C1 (stereo not given) | 0 | - | - | - | 0 | 0
O=C(N/N=C/c1cccs1)c1cc(-c2ccncc2)nc2ccccc12 | 0 | 0 | -109 | 0 | 0 | 0
CCOc1ccc(/C=C2\SC(=S)N(C(C(=O)O)c3ccccc3)C2=O)cc1OC (stereo not given) | 0 | 0 | - | 0 | ? | 0
COCCn1c(SCC(=O)Nc2sc(C)c(C)c2C#N)nnc1-c1ccc(OC)cc1 | 0 | 0 | 0 | 0 | 0 | 0
COc1ccc(OC)c(NS(=O)(=O)c2ccc3[nH]c4c(c3c2)CCCCC4)c1 | 0 | - | - | - | 0 | 11µM[quencher]
SMILES | Tau FP inhib | NPSR antagonist | PNC inhibitor | KDM4E inh | Tau fibril ThT | Tau fluor cs
COc1cc(/C=C2\C(=O)N(c3ccc(NC(C)=O)cc3)N=C2c2ccccc2)ccc1O | 0 | 0 | - | 0 | ? | ?
N#CC1=C(N)C2=C(N3CCCCC3)CCCC2C1(C#N)C#N (stereo not given) | ? | 0 | 0 | ? | 32µM | ?
CCc1nnc(NC(=O)c2cccc(S(=O)(=O)N3CCc4ccccc43)c2)s1 | 0 | 0 | 0 | 0 | 0 | 0
CN(C)S(=O)(=O)c1ccc2c(c1)N(CC(=O)Nc1ccc(OC(F)(F)F)cc1)C(=O)CS2 | ? | - | - | - | 0 | ?
CCOC(=O)CC1C(=O)NCCN1c1nc2ccc(C)cn2c(=O)c1/C=C1\SC(=S)N(CC(C)C)C1=O (stereo not given) | 0 | 0 | - | 0 | ? | 0
COc1ccc(OC)c(/C=C2\SC(=S)N(C(C(=O)O)c3ccccc3)C2=O)c1 (stereo not given) | 0 | 0 | - | 0 | 16µM | 0
CCCSC1=N/C(=C\c2ccsc2)C(=O)S1 | 0 | 0 | 0 | 0 | 0 | 0
CCN(c1cccc(C)c1)S(=O)(=O)c1ccc2[nH]cc(C(=O)NCCCOC)c(=O)c2c1 | ? | - | - | - | 0 | ?
COc1ccc(NS(=O)(=O)c2ccc3[nH]c4c(c3c2)CCCC4)cc1OC | 0 | - | - | - | ? | 16µM[quencher]

Compound activity as filed in PubChem BioAssay.
